# From PMC7862700, “An all-to-all approach to the identification of sequence-specific readers for epigenetic DNA modifications on cytosine”
# Assays:
# Test in all cases: DAPPL (digital affinity profiling via proximity ligation, sequencing); 10 mM Tris-HCl pH 7.5, 50 mM NaCl, 1 mM DTT, 4% glycerol, room temperature, 30 min; GST-TFs on glutathione beads, 16-mer random dsDNA library, 0.1% formaldehyde crosslink after washing; high values mean tight binding
# Details in all cases: protein: recombinant; tags: N-terminal GST; dsDNA, one strand shown
# FLI1 = target: T1, FLI1 (Homo sapiens, UniProt Q01543 1-452)
# T1 sequence: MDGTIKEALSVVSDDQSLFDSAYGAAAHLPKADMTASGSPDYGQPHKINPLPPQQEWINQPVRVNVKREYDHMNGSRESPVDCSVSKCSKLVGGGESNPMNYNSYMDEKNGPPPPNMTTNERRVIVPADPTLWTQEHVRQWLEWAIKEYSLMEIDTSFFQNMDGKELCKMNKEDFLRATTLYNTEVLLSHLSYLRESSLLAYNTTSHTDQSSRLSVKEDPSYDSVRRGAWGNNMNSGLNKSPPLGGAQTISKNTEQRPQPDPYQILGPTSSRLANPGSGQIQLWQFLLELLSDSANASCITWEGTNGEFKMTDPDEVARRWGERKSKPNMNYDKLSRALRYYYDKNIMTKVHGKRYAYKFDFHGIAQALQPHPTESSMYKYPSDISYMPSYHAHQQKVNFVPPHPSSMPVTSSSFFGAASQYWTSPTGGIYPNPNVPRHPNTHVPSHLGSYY
# Method in brief: (§1)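 Binding signal is defined as a hexamer's read frequency for one factor over its frequency for the tag-only sample. To obtain reads, GST-fused human transcription factors were expressed in yeast, captured on glutathione beads, barcoded with DNA and pooled with that sample. Pools met 200 nmole of a 16-mer random double-stranded DNA library in Tris/NaCl/DTT/glycerol buffer for 30 min at room temperature before washing, 0.1% formaldehyde crosslinking, proximity ligation (BsaI/T4 ligase, 1 h, 37 °C), PCR and Illumina NextSeq500 sequencing.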
# ELK1 = target: T2, ELK1 (Homo sapiens, UniProt P19419 1-428)
# T2 sequence: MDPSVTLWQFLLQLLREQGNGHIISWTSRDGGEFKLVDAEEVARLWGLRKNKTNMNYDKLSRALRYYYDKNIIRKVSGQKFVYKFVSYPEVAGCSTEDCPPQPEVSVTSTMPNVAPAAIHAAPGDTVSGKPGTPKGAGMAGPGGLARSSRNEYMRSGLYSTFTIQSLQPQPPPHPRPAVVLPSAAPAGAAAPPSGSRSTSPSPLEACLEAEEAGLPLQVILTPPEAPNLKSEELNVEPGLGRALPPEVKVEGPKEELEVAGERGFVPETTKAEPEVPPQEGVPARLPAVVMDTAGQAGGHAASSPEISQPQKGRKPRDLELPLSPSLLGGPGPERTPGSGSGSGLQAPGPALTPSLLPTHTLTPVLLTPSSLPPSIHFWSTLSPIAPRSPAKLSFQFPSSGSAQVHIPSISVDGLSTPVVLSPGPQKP
# Method in brief: as §1
# GABPA = target: T3, GABPA (Homo sapiens, UniProt Q06546 1-454)
# T3 sequence: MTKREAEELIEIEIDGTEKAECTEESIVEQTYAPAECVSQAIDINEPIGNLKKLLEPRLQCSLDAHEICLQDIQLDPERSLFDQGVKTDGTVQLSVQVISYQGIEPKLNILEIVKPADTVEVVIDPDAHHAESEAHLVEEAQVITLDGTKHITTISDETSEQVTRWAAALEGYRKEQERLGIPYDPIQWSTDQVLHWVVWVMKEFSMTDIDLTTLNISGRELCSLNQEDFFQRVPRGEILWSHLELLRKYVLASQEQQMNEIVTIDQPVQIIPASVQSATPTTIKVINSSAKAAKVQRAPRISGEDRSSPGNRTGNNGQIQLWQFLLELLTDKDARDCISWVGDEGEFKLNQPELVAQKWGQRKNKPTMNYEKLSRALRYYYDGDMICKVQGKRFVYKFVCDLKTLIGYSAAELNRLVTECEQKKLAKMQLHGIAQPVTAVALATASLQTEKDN
# Method in brief: as §1
# ERG = target: T4, ERG (Homo sapiens, UniProt P11308 1-479)
# T4 sequence: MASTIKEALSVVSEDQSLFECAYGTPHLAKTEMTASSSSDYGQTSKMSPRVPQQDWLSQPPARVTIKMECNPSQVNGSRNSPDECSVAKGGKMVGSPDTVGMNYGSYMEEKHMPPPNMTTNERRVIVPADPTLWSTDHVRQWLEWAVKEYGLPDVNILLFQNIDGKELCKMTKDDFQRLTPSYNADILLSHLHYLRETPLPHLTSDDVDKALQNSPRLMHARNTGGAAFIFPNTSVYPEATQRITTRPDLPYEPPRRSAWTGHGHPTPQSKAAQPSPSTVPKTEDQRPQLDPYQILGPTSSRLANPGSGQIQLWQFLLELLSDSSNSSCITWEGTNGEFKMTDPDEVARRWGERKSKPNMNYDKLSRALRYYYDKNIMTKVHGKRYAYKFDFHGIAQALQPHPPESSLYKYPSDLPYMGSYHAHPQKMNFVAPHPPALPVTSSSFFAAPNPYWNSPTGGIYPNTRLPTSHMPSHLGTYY
# Method in brief: as §1
# ELF1 = ELF1 (Homo sapiens, UniProt P32519 1-619)
# Method in brief: as §1
# EHF = target: T5, EHF (Homo sapiens, UniProt Q9NZC4 1-300)
# T5 sequence: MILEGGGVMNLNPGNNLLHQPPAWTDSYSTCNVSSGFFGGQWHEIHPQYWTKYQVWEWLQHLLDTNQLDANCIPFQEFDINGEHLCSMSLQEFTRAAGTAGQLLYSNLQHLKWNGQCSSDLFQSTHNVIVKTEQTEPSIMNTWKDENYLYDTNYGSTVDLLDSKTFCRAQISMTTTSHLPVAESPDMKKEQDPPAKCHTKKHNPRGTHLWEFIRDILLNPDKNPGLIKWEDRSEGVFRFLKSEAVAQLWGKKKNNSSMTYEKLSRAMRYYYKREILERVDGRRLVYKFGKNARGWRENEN
# Method in brief: as §1
# SPI1 = SPI1 (Homo sapiens, UniProt P17947 1-270)
# Method in brief: as §1
# SPIB = SPIB (Homo sapiens, UniProt Q01892 1-262)
# Method in brief: as §1
# ELK3 = target: T6, ELK3 (Homo sapiens, UniProt P41970 1-407)
# T6 sequence: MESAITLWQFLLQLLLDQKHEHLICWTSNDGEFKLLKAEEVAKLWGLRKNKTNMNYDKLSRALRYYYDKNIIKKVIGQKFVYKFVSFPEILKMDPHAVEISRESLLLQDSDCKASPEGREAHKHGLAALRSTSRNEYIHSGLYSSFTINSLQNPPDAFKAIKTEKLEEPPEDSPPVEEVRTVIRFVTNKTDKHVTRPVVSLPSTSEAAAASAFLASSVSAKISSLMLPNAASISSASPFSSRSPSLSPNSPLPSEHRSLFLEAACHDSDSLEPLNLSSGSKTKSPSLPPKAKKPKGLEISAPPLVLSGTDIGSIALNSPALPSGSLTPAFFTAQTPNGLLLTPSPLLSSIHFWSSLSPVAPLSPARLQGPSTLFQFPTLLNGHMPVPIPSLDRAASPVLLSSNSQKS
# Method in brief: as §1
# ETV5 = ETV5 (Homo sapiens, UniProt P41161 1-510)
# Method in brief: as §1
# Sequence of ETV5 (P41161 whole entry): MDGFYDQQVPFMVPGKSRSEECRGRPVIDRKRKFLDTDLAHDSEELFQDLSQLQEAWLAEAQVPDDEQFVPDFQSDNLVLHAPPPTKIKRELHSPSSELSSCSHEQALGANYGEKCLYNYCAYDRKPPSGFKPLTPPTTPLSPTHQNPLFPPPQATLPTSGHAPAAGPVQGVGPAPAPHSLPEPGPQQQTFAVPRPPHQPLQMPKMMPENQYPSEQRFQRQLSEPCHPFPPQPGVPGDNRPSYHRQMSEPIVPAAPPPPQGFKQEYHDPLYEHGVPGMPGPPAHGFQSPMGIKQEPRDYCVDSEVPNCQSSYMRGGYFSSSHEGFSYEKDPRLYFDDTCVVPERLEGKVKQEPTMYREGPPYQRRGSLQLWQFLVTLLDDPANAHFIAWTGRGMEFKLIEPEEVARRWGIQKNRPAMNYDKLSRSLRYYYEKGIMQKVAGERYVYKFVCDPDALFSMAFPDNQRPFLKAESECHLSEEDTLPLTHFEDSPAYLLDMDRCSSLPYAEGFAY
# Sequence of ELF1 (P32519 whole entry): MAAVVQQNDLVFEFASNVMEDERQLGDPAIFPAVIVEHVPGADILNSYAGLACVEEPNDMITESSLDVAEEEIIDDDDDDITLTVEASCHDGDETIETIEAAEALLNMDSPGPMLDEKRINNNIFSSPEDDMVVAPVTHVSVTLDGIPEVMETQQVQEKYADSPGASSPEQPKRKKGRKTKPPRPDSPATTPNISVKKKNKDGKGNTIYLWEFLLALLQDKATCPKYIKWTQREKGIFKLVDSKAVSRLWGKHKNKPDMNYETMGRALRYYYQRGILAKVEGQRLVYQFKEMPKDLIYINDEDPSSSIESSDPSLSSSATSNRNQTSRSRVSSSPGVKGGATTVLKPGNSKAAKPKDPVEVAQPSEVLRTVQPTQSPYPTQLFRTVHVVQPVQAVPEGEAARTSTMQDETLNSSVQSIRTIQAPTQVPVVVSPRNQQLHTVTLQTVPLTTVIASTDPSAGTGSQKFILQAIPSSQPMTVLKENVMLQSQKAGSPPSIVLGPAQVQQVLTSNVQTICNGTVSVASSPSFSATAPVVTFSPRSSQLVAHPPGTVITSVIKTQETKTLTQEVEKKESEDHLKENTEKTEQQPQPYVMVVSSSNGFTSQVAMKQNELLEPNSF
# Sequence of SPIB (Q01892 whole entry): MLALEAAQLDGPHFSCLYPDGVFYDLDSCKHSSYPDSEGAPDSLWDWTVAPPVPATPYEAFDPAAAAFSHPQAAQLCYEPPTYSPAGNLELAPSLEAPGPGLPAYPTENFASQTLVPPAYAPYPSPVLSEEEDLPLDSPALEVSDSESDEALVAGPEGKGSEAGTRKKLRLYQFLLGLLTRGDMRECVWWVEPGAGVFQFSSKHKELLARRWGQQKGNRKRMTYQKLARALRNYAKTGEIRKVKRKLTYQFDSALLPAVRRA
sequence,measurement,setting,value
TGGCCG,binding signal,FLI1,"1.11 fold enrichment (6-mer frequency, TF over GST control)"
same,binding signal,ELK1,"1.19 fold enrichment (6-mer frequency, TF over GST control)"
same,binding signal,GABPA,"1.15 fold enrichment (6-mer frequency, TF over GST control)"
same,binding signal,ERG,"1.19 fold enrichment (6-mer frequency, TF over GST control)"
same,binding signal,ELF1,"1.08 fold enrichment (6-mer frequency, TF over GST control)"
same,binding signal,EHF,"1.02 fold enrichment (6-mer frequency, TF over GST control)"
same,binding signal,SPI1,"1.14 fold enrichment (6-mer frequency, TF over GST control)"
same,binding signal,SPIB,"1.17 fold enrichment (6-mer frequency, TF over GST control)"
same,binding signal,ELK3,"1.14 fold enrichment (6-mer frequency, TF over GST control)"
same,binding signal,ETV5,"1.17 fold enrichment (6-mer frequency, TF over GST control)"
